Where “and” joins values, the source holds several entries; their conditions need not be identical. Identical values can stand only once. Records with an inconclusive call do not appear. Calls of active or inactive are those of the source. Rule for the calls: active = hit-call score of the fitted dose curve at least 0.9, where 1 is the maximum; inconclusive = response in the unintended direction; inactive = score below 0.9.
These compounds were tested on zebrafish Estrogen Receptor (ER2a), gene 317734 (assay: ATG_zfER2a_XSP2: Attagene TRANS-FACTORIAL Multi-Species (XSP2) HepG2 Assay for zebrafish Estrogen Receptor (ER2a) (AID 2283818);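 note: hits raise reporter mRNA so AC50 reflects activation of zebrafish ER2a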).
Experimental: ATG_XSP2_multi-species_TRANS is a cell-based, multiplexed assay created by modifying the existing Attagene TRANS-FACTORIAL system to include a panel of nuclear receptors from some or all the following species: human (Homo sapiens), mouse (Mus musculus), frog (Xenopus laevis), zebrafish (Danio rerio), chicken (Gallus gallus), and turtle (Chrysemys picta). The ECOTOX-FACTORIAL format uses HepG2, a human liver cell line, with measurements taken at 24 hours after chemical dosing in a 24-well plate. Xsp2 included 3 nM 6-alpha-fluorotestosterone and 1.5 nM norgestrel to stimulate the androgen receptor.ATG_zfER2a_XSP2 is one of 29 assay components measured or calculated from the ATG_XSP2_multi-species_TRANS assay. It is designed to make measurements of mRNA induction, a form of inducible reporter, as detected with fluorescence intensity signals by Reverse transcription polymerase chain reaction (RT-PCR) and Capillary electrophoresis technology.The assay endpoint ATG_zfER2a_XSP2 was analyzed in the positive analysis fitting direction relative to DMSO as the negative control and baseline of activity. Using a type of inducible reporter, measures of mRNA for gain-of-signal activity can be used to understand the reporter gene at the transcription factor-level as they relate to the gene ER. Furthermore, this assay endpoint can be referred to as a primary readout, because this assay has produced multiple assay endpoints where this one serves a reporter gene function. To generalize the intended target to other relatable targets, this assay endpoint is annotated to the nuclear receptor intended target family, where the subfamily is steroidal.
Human liver HepG2 cells are transiently transfected with multiple reporter transcription units (MRTUs) in 6-well plates using FuGene 6 reagent (Roche; 3 ml FuGene/1 mg DNA). The MRTU constructs are regulated by a cis-regulating element (promoter). […] A major difference between the CIS and TRANS system is that in CIS activities of endogenous TFs are measured, whereas the TRANS assay evaluates changes in activities of exogenous, chimeric NR-Gal4 proteins. […] At the end of 24 hour incubation, total RNA was isolated using TriZol reagent (Invitrogen). The isolated RNA is then reverse-transcribed using oligo(dT) primer and Mo-MLV reverse transcriptase (Invitrogen) with DNAse I (Ambion) treatment for 30 min. The one-tenth of the produced cDNA was amplified by PCR using Taq DNA polymerase (Invitrogen) and two reporter sequence-specific primers. The PCR products were fluorescently labeled by primer extension with 6-arboxyfluorescein (6-FAM) 5'-labeled reporter sequence-specific primer (2 min at 95 C, 20 s at 68 C and 10 min at 72 C) and these products were digested with 5U of HpaI (New England Biolabs) for 2h at 37 C. The fragments were purified using Qiaquick PCR columns (Qiagen), analyzed on an ABI 3130xL genetic analyzer (Applied Biosystems) with peak positions identified by using a set of X-rhodamine (ROX)-labeled MapMarker1000 molecular weight standards (BioVentures). The raw capillary electrophoresis data was processed using Attagraph software (Attagene).
In the case of `C=C(C)CN(CC)c1c([N+](=O)[O-])cc(C(F)(F)F)cc1[N+](=O)[O-]`, the outcome is reported as “inactive”. In the case of `CC1(C)CCC(=Cc2ccc(Cl)cc2)C1(O)Cn1cncn1` (stereo not given), the outcome is reported as “inactive”. For `Cc1c(COC(=O)[C@@H]2[C@H](/C=C(\Cl)C(F)(F)F)C2(C)C)cccc1-c1ccccc1`, the outcome was “inactive”. `COP(=S)(OC)SCn1nnc2ccccc2c1=O` was tested, and the outcome was “inactive”. With `CCN(CC)C(=O)C(C)Oc1cccc2ccccc12` (stereo not given) the outcome was “inactive”. With `N#Cc1c[nH]cc1-c1cccc2c1OC(F)(F)O2` the AC50 was 25.8 µM (active) and 2.71 µM (active). With `CC1(C)C(C=C(Cl)Cl)C1C(=O)OC(C#N)c1cccc(Oc2ccccc2)c1` (stereo not given) the outcome was “inactive”. In the case of `COP(=S)(OC)Oc1ccc([N+](=O)[O-])c(C)c1`, the AC50 is reported as 44.9 µM (active). With `CSC(=O)c1c(C(F)F)nc(C(F)(F)F)c(C(=O)SC)c1CC(C)C` the outcome was “inactive”. In the case of `CC(C)NC(=O)N1CC(=O)N(c2cc(Cl)cc(Cl)c2)C1=O`, the outcome is reported as “inactive”.

Reference: PubChem BioAssay (EPA / NIEHS)
